In PubChem BioAssay (EPA / NIEHS):
“And” between values parts separate entries of the source, which are not always exact repeats. Equal values may be shown once. Inconclusive results are not listed. Where a structure was tested more than once in an assay, its records may differ in their call. The source made the active and inactive calls. How the source made its calls: active means hit-call score of the fitted dose curve at least 0.9, where 1 is the maximum; inconclusive means response in the unintended direction; inactive means score below 0.9.

Key:
[1] = TOX21_p53_BLA_p5_viability: Viability Assessment in the Tox21 HCT-116 p53 Agonism Beta-lactamase Assay, Phase 5 (AID 2283600)
Summary of the method: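 Workflow: seed 4000 cells per well, wait 5 h, add compounds (DMSO, 217-fold dilution), incubate 16 h, load CCF4-AM 2 h, add CellTiter-Glo, read luminescence after 30 min.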

[2] = target: Cellular tumor antigen p53 (Homo sapiens) (UniProt P04637); assay: TOX21_p53_BLA_p4_ratio: Tox21 HCT-116 p53 Agonism Beta-lactamase Assay, Ratio, Phase 4 (AID 2283601)
Chain of Cellular tumor antigen p53 (Homo sapiens) (P04637 whole entry, looked up): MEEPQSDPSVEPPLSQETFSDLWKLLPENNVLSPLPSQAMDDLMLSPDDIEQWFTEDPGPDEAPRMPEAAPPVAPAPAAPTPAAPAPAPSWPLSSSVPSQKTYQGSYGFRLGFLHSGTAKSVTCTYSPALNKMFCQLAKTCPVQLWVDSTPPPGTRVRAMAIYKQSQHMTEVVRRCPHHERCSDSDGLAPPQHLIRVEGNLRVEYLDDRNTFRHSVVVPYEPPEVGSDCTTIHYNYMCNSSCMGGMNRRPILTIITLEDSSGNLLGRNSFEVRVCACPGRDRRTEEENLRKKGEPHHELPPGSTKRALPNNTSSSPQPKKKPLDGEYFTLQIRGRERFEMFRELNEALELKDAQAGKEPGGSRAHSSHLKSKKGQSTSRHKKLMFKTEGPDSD
Summary of the method: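 Signal is the blue/green (460nm/530nm) ratio of cleaved versus uncleaved CCF4-AM substrate, read after 2 h substrate loading. Cells were HCT116 carrying the p53-responsive beta-lactamase reporter, dosed 16 h at 37C, 5% CO2; CellTiter-Glo measured in parallel.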

[3] = system: Thyroperoxidase (TPO), gene 54314; assay: CCTE_Simmons_AUR_rTPO: CCTE's Amplex UltraRed Assay for Thyroperoxidase (TPO) Inhibition, Simmons Lab (AID 2283662);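 on AC50: potency for loss of signal meaning inhibition of peroxidase activity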
Summary of the method: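 Rat thyroid microsomes (5 ug protein) were incubated with test compound (8 concentrations, 5 nM–87.5 uM final, 0.5% DMSO), 25 uM Amplex UltraRed and 300 uM H2O2 in 200 mM phosphate buffer for 30 min at 37C in the dark; fluorescence read at 544/590 nm.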

[4] = Tanguay_ZF_120hpf_MORT_legacy: (Legacy) Oregon State University Tanguay Lab 120 Hour Post-fertilization zebrafish Assay for Mortality (AID 2283633)
Summary of the method: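 5D WT zebrafish, chorion removed 4 hpf; 1 embryo/well from 6 hpf; static exposure to 120 hpf, 28C, dark, sealed. Final DMSO 0.64%. Readout: binary mortality, brightfield, 24 + 120 hpf; DMSO as negative control.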

[5] = Tanguay_ZF_120hpf_YSE_legacy: (Legacy) Oregon State University Tanguay Lab 120 Hour Post-fertilization zebrafish Assay for Yolk Sac Edema (AID 2283634);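 on AC50: actives raise the incidence of yolk sac edema above the DMSO baseline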
Summary of the method: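 Dechorionate (pronase, 4 hpf) → place one 6 hpf embryo per well → static compound exposure, sealed and foil-covered, 28C, to 120 hpf → record yolk sac edema as present or absent. Final DMSO 0.64%.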

[6] = Tanguay_ZF_120hpf_AXIS_legacy: (Legacy) Oregon State University Tanguay Lab 120 Hour Post-fertilization zebrafish Assay for Body Axis Malformation (AID 2283635);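 on AC50: potency for an increased fraction of larvae scored with body axis malformation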
Summary of the method: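 Chorion is removed with pronase at 4 hpf, then single 6 hpf embryos are dosed (final DMSO 0.64%) and held statically at 28C in sealed, foil-covered plates. At 120 hpf body axis malformation is recorded as present or absent.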

[7] = Tanguay_ZF_120hpf_EYE_legacy: (Legacy) Oregon State University Tanguay Lab 120 Hour Post-fertilization zebrafish Assay for Eye Malformation (AID 2283636)
Summary of the method: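 Binary brightfield scoring of eye defects at 120 hpf after static exposure from 6 hpf of single pronase-dechorionated wild-type embryos (28C, 0.64% DMSO). Non-mortality endpoints omitted where embryos died; fit vs DMSO.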

[8] = Tanguay_ZF_120hpf_SNOU_legacy: (Legacy) Oregon State University Tanguay Lab 120 Hour Post-fertilization zebrafish Assay for Snout Malformation (AID 2283637)
Summary of the method: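 Binary snout-malformation call at 120 hpf in wild-type 5D embryos, chorion removed by pronase, under static exposure from 6 hpf at 28C (0.64% DMSO). Embryos dying by 24 or 120 hpf excluded.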

[9] = Tanguay_ZF_120hpf_PE_legacy: (Legacy) Oregon State University Tanguay Lab 120 Hour Post-fertilization zebrafish Assay for Pericardial Edema (AID 2283640);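 on AC50: potency for increased incidence of pericardial edema versus DMSO baseline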
Summary of the method: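 Embryos from wild-type 5D adults were staged, then dosed in 0.64% DMSO. They were kept sealed in the dark at 28C until 120 hpf. Pericardial edema was then recorded as present or absent.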

[10] = Tanguay_ZF_120hpf_SOMI_legacy: (Legacy) Oregon State University Tanguay Lab 120 Hour Post-fertilization zebrafish Assay for Somite Malformation (AID 2283647)
Summary of the method: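 Read-out: presence or absence of somite malformation in 120 hpf larvae, gain-of-signal relative to DMSO baseline. Embryos lacked chorion (pronase, 4 hpf) and were exposed statically from 6 hpf at 28C; dead larvae not scored.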

[11] = Tanguay_ZF_120hpf_PFIN_legacy: (Legacy) Oregon State University Tanguay Lab 120 Hour Post-fertilization zebrafish Assay for Pectoral Fin Malformation (AID 2283648);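 further: each larva judged yes or no for fin defect by brightfield with dead larvae skipped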
Summary of the method: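 Pectoral fin malformation was recorded as a binary endpoint at 120 hpf in wild-type Tropical 5D larvae, which had been dechorionated and exposed statically from 6 hpf at 28C in 0.64% DMSO. Dead embryos were excluded.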

[12] = Tanguay_ZF_120hpf_CFIN_legacy: (Legacy) Oregon State University Tanguay Lab 120 Hour Post-fertilization zebrafish Assay for Caudal Fin Malformation (AID 2283649)
Summary of the method: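 Binary presence or absence of caudal fin malformation at 120 hpf, read by brightfield microscopy, with DMSO as baseline. Larvae came from 5D wild-type embryos exposed statically from 6 hpf at 28C after pronase dechorionation.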

[13] = Tanguay_ZF_120hpf_CIRC_legacy: (Legacy) Oregon State University Tanguay Lab 120 Hour Post-fertilization zebrafish Assay for Circulatory Malformation (AID 2283651)
Summary of the method: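 Static exposure, 6–120 hpf, 28C, sealed and dark; one dechorionated 5D embryo/well; DMSO 0.64% v/v final. Binary circulation endpoint by brightfield; dead embryos not scored.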

[14] = Tanguay_ZF_120hpf_TRUN_legacy: (Legacy) Oregon State University Tanguay Lab 120 Hour Post-fertilization zebrafish Assay for Truncated Body (AID 2283655)
Summary of the method: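 Truncated body is recorded as a binary endpoint at 120 hpf by brightfield imaging of wild-type 5D larvae. Exposure runs statically from 6 hpf at 28C with 0.64% DMSO; embryos dying earlier are not scored.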

[15] = Tanguay_ZF_120hpf_NC_legacy: (Legacy) Oregon State University Tanguay Lab 120 Hour Post-fertilization zebrafish Assay for Notochord and Tail Malformation (AID 2283656)
Summary of the method: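 Binary notochord-distortion calls, made by brightfield inspection, form the read-out; activity is fitted in the positive direction against DMSO. Exposure ran statically from 6 to 120 hpf at 28C with 0.64% DMSO.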

[16] = Tanguay_ZF_120hpf_JAW_legacy: (Legacy) Oregon State University Tanguay Lab 120 Hour Post-fertilization zebrafish Assay for Jaw Malformation (AID 2283638);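 on AC50: active means more embryos with jaw malformation than DMSO controls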
Summary of the method: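 Steps: dechorionate 4 hpf embryos (pronase); plate 1/well at 6 hpf; add test chemical, 0.64% DMSO final; seal, cover, hold at 28C statically to 120 hpf; score jaw defect presence/absence microscopically. Dead embryos not scored.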

[17] = Tanguay_ZF_120hpf_OTIC_legacy: (Legacy) Oregon State University Tanguay Lab 120 Hour Post-fertilization zebrafish Assay for Otic Vesicle Malformation (AID 2283639)
Summary of the method: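 Brightfield scoring at 120 hpf, binary present/absent; DMSO negative control, 5uM trimethyltin chloride positive control. Static exposure at 28C, final DMSO 0.64% (vol/vol). Dead embryos not scored for malformation.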

[18] = Tanguay_ZF_120hpf_BRAI_legacy: (Legacy) Oregon State University Tanguay Lab 120 Hour Post-fertilization zebrafish Assay for Brain Malformation (AID 2283641)
Summary of the method: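 Wild-type 5D larvae, static waterborne exposure to 120 hpf, 28C, 0.64% v/v DMSO. Brightfield scoring of brain defects, binary; dead embryos excluded. Positive ctrl 5uM trimethyltin chloride.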

[19] = Tanguay_ZF_120hpf_SWIM_legacy: (Legacy) Oregon State University Tanguay Lab 120 Hour Post-fertilization zebrafish Assay for Swim Bladder Malformation (AID 2283654);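 further: swim bladder malformation in each larva scored yes or no under brightfield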
Summary of the method: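 Scoring is binary for swim bladder defects at 120 hpf, by brightfield inspection of zebrafish larvae. Embryos were exposed singly from 6 hpf after pronase dechorionation, at 28C with 0.64% DMSO; mortality excluded scoring.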

[20] = Tanguay_ZF_120hpf_PIG_legacy: (Legacy) Oregon State University Tanguay Lab 120 Hour Post-fertilization zebrafish Assay for Pigmentation Malformation (AID 2283650)
Summary of the method: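 Pigment malformation recorded as a binary call at 120 hpf in zebrafish (Tropical 5D) exposed singly from 6 hpf after pronase dechorionation. Static, sealed, 28C exposure, 0.64% DMSO; mortality excludes scoring; positive-direction fit against DMSO.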

Measured: AC50

CC(=O)C1=C(C)[C@@H]2C[C@@]3(C1)[C@H](C)CC[C@H]3C2(C)C
inactive: [1] | [2]

CCCCCCCC(=O)N(C)C
inactive: [1] | [2]

CC(=O)CCc1ccc(O)cc1
inactive: [1] | [2]

C=CCS(=O)(=O)O
inactive: [1] | [2]

c1ccc(OCCOc2ccccc2)cc1
inactive: [1] | [2]

CCCCCC1C(=O)CCC1CC(=O)OC (stereo not given)
inactive: [1] | [2]

O=S1(=O)CC(Cl)(Cl)C(Cl)(Cl)C1
active: [1] 6.87 µM | [2] 39 µM

C=CC(C)(CCC=C(C)C)OC(=O)CC (stereo not given)
inactive: [1] | [2]

C1=COCCC1
inactive: [1] | [2]

CCCCC/C=C\C=C\C(=O)OCC
active: [1] 47.7 µM | [2] 89.9 µM | [3] 38.6 µM

O=S(=O)(O)c1cc(O)c(O)c(S(=O)(=O)O)c1
inactive: [1] | [2]

O=Cc1ccccc1O
inactive: [1] | [3]

CN1CCc2cccc3c2[C@H]1Cc1ccc(O)c(O)c1-3
active: [2] 67.3 µM | [3] 0.522 µM
inactive: [1] | [2]

O=C(c1ccc(OCCN2CCCCC2)cc1)c1c(-c2ccc(O)cc2)sc2cc(O)ccc12
active: [1] 77.6 µM and 87.9 µM and 41.9 µM | [2] 69.6 µM and 69.3 µM and 36.5 µM
not listed: [16] | [17] | [18] | [19] | [20]
inactive: all other assays above

O=C(O)C1=NN(c2ccc(S(=O)(=O)O)cc2)C(=O)C1
active: [3] 36.4 µM
inactive: [1] | [2]

COC(=O)c1ccc(C(=O)OC)cc1
active: [5] 37 µM | [6] 21.1 µM | [7] 34 µM | [8] 30.2 µM | [16] 32.7 µM | [9] 28.9 µM | [18] 44.4 µM | [19] 12.3 µM
not listed: [3] | [20]
inactive: all other assays above

[O-]/[N+](=N\O)c1ccccc1
inactive: [1] | [2] | [3]

c1ccc2scnc2c1
inactive: [1] | [2]
active: [3] 56 µM and 16.7 µM

CCCCOCCOCCO
not listed: [3]
inactive: all other assays above
